Compound activity from PubChem.
PP5 primary: blocks human protein phosphatase 5 activity; P53041; purified PP5c, OMFP substrate fluorescence; inhibition, % at 6.7 µM; hit rate 0.18% among 320,000;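 active means inhibition above the campaign's mean inhibition across all tested compounds plus 3 SD, cut at about 9.5% in these data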;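 further: 0% = DMSO only and 100% = 100 µM cantharidin control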
Beta cell apopt: beta cell apoptosis inhibition. AID 435005. protection from apoptosis, % (no concentration beside the values). INS-1E cytokine-induced death, ATP luminescence, 48 h; percent of positive-control rescue, neutral wells zero. hit rate 0.8% among 300,000;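 active means Every replicate reaches about 75%, or at least half do and their mean reaches it too, limit read from the data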;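 further: 0% = cytokine-treated negative control wells and 100% = positive control rescue; higher means more ATP so stronger rescue from cytokine killing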
CSC inhib: blocks cancer stem cells | inhibition, % at 7.5 µM | cancer stem cell-like cells viability, luminescence | hit rate 1.1% among 300,000; in the data active means inhibition above about 75%; tested in HMLE shEcad cells
Calb FLC: affects C. albicans growth with fluconazole | C. albicans CaCi-2 (fluconazole-resistant clinical isolate) + fluconazole, Alamar Blue growth, 48 h | growth inhibition, % (test concentration not listed) | hit rate 0.57% among 300,000 | AID 1979;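 active means growth inhibition above about 58% in most replicates, limit read from the data, passing the limit was not always enough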;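 further: all wells also contain fluconazole at 8 µg/ml as a sub-toxic cotreatment; 0% = median of DMSO wells and 100% = median of geldanamycin control wells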
Mdm2-MdmX inh: disrupts the human Mdm2-MdmX interaction | hit rate 3% among 330,000 | SaOS-2 split-luciferase Mdm2/MdmX complementation, luminescence | inhibition, % at 8 µM;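 active means inhibition of at least 50% at 8 µM in the primary screen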
Target sequence (O15151 whole entry, looked up): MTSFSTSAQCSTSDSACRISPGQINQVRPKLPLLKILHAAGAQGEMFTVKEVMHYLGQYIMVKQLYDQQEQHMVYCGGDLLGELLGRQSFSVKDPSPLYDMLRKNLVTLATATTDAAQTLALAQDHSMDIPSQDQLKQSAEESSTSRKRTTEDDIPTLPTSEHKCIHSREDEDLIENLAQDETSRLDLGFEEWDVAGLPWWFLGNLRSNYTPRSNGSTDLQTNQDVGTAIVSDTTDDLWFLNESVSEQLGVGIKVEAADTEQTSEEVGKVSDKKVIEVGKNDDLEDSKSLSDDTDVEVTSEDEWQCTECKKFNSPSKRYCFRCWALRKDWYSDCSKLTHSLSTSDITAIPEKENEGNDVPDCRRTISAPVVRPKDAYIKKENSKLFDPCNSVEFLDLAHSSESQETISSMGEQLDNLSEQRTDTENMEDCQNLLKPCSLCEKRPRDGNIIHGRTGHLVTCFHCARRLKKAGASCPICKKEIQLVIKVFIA
Target sequence (Q00987 whole entry, looked up): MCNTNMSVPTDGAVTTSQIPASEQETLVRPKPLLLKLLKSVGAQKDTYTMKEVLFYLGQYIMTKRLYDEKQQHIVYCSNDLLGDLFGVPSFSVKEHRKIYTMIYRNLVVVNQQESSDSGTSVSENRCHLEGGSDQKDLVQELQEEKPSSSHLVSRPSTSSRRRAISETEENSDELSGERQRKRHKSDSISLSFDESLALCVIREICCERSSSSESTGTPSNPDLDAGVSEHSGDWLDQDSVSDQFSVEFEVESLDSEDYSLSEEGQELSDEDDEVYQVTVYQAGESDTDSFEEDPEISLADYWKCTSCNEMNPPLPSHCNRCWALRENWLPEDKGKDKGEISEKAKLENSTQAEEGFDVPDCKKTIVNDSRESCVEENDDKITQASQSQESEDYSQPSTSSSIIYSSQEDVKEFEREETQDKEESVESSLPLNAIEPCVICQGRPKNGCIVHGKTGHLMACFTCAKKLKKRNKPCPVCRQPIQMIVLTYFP
PP1 inh: blocks human PP1-alpha phosphatase, a PP5 counter-screen; P62136; purified PP1alpha, OMFP fluorescence; inhibition, % at 6.7 µM; hit rate 0.9% among 320,000; AID 2235;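 active means inhibition above the mean inhibition of all tested compounds plus 3 SD, computed separately for each screening campaign, cut at about 15% in these data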
Mdm2 MdmX conf: confirmation of human Mdm2/MdmX interaction inhibitors | shares compounds with Mdm2-MdmX inh | Mdm2-MdmX binding, luminescent assay | inhibition, % at 8 µM | hit rate 55% among 10,000; in the data active means inhibition above about 40%
FLuc counter: inhibits full-length luciferase, flagging false Mdm2/MdmX hits | inhibition, % at 8 µM | AID 504607 | SaOS-2 full-length luciferase counterscreen, luminescence | hit rate 77% among 6,200 | shares compounds with Mdm2-MdmX inh;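 active means mean inhibition at 8 µM reaching about 37%, which flags the compound as non-specific, limit read from the data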;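 further: p53-null SaOS-2 cells with luciferase driven by a doxycycline-inducible promoter; compound on cells about two nights before reading with doxycycline added after day one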
An asterisk follows results filed as active; / = not tested or not shown. Hits are enriched below; roughly 4.9% of the tested compounds scored in any of these assays.

SMILES | PP5 primary | Beta cell apopt | CSC inhib | Calb FLC | Mdm2-MdmX inh | PP1 inh | Mdm2 MdmX conf | others
CC(C)(C)c1ccc(Cn2nnc3c(=O)[nH]c(C4CCCN(C(=O)Cc5cccs5)C4)nc32)cc1 (stereo not drawn) | 4 | 8 | 0 | 9 | 34 | 14 | /
O=C1NC[C@H](c2ccccc2)OC(=O)[C@@H](Cc2ccc(F)cc2)CC/C=C/C[C@H]1CC(=O)N(CCO)Cc1ccccc1 | / | 4 | 31 | / | 78* | / | 50* | FLuc counter=62*
COc1ccccc1CNC(=O)c1ccc2c(=O)n3c(nc2c1)CCCCC3 | -2 | 1 | / | 7 | 32 | -4 | /
CCN(CCNC(=O)C1CCN(Cc2nc(-c3cccc(Cl)c3)oc2C)CC1)c1ccccc1 | 0 | 39 | 22 | -23 | 52* | 3 | 51* | FLuc counter=61*
COc1cc(OC)c2c(-c3cccc(-c4ccc(NC(C)=O)cc4)c3)cc(=O)oc2c1 | / | / | / | / | 60* | / | 63* | FLuc counter=79*
Cc1ccc(C(=O)N/C(=C/c2ccc(-c3cccc([N+](=O)[O-])c3)o2)C(=O)NC(C)C)cc1 | 2 | 5 | 7 | 24 | 1 | 2 | /
CN1CCCC(OC(=O)c2ccc(C(C)(C)C)cc2)C1 (stereo not drawn) | 3 | -6 | 49 | -10 | 11 | 1 | /
CCOC(=O)CCN(c1ccccc1)S(=O)(=O)c1ccc(-c2ccc(=O)[nH]n2)s1 | -2 | 0 | / | -10 | 18 | 3 | /
C=C1C(=O)[C@@]23[C@H](O)C[C@@H]4C(C)(C)CC[C@H](O)[C@@]4(C)[C@@H]2CC[C@@H]1[C@H]3O | -1 | 99* | 3 | -4 | 97* | 0 | 100* | FLuc counter=48*
N/C(Cc1ccc(Cl)cc1)=N\OC(=O)c1ccccc1 | -1 | -5 | 1 | 14 | 39 | -1 | /
COc1ccc(-n2c(O)c(C=Nc3ccccc3)c3ccccc3c2=O)cc1 | 0 | 5 | -6 | 18 | 38 | -2 | /
CC(C)(C)c1ccc(CNc2ccc([N+](=O)[O-])cn2)cc1 | 6 | -4 | 10 | -50 | / | 5 | /
CCCCn1c2c(c(=N)c3c1CCC3)CCC2 | 5 | 48 | -9 | / | 43 | -5 | /
Nc1nnc(-c2cn(-c3ccccc3)nc2-c2ccccc2)o1 | 2 | / | / | -7 | 20 | -4 | /
N=c1c2c(ncn1CCCO)Oc1ccc3ccccc3c1C2c1ccccc1 (stereo not drawn) | 1 | 111* | 15 | 29 | 58* | 5 | 31
CCOC(=O)Cn1c(S(=O)(=O)Cc2cccc(F)c2)nc(-c2ccccc2)c1-c1ccccc1 | 5 | 31 | 29 | 3 | 81* | 7 | 56* | FLuc counter=67*
Cc1ccc(C)c(N2CCN(C(=O)Cn3ncc4c([nH]c5ccc(C)cc54)c3=O)CC2)c1 | 1 | 1 | -10 | 0 | 52* | 4 | -4
COc1ccccc1NC1=C(NC(C)=O)C(=O)c2ccccc2C1=O | / | / | / | 35 | / | / | /
COc1ccc(-c2cc(=O)oc3cc(OC(C)C(=O)NC4CC4)ccc23)cc1 (stereo not drawn) | 2 | -5 | -3 | 7 | 45 | -1 | /
Cc1c(NC(=O)C(C)OC(=O)CCOc2ccccc2)c(=O)n(-c2ccccc2)n1C (stereo not drawn) | -3 | -3 | -5 | -4 | -1 | -8 | /
CCOC(=O)c1[nH]c2ccc(OC)cc2c1NC(=O)c1ccccc1C(=O)O | 1 | 3 | -19 | 4 | 5 | 0 | /
CCOc1ccc(C(=O)NC(=S)Nc2ccc(NC(=O)c3ccco3)cc2)cc1[N+](=O)[O-] | 2 | -2 | 38 | -4 | 22 | -8 | /
CC(=O)C1=C(C)OC(N)=C(C#N)C1c1cc2cccc(C)c2nc1Cl (stereo not drawn) | 2 | -6 | -6 | 49 | 21 | -2 | /
COc1cccc(CNC(=O)C2CCN(S(=O)(=O)c3ccc4c(c3)OCCO4)CC2)c1 | -2 | -1 | / | -9 | 7 | -2 | /
C=C(C(=O)c1ccccc1)C(c1ccccc1)C(C)C(=O)c1ccccc1 (stereo not drawn) | 2 | / | 111* | -3 | 92* | 1 | 63* | FLuc counter=44*
SMILES | PP5 primary | Beta cell apopt | CSC inhib | Calb FLC | Mdm2-MdmX inh | PP1 inh | Mdm2 MdmX conf | others
COc1ccc(C2=Nn3c(nnc3-c3ccccc3OC)SC2)cc1OC | 2 | 22 | -3 | 20 | / | -2 | /
CC(=O)OCC1OC(n2ncc(=O)n(Cc3ccccc3)c2=O)C(OC(C)=O)C1OC(C)=O (stereo not drawn) | 2 | / | -12 | -6 | 6 | -3 | /
Cc1ccc(O)c(C(=O)c2cnc3c(c2)CN(C)C(=O)N3)c1 | 1 | -11 | 21 | -14 | 63* | -1 | 49* | FLuc counter=56*
CCOC(=O)C1CCN(CC(=O)Nc2ccc(S(=O)(=O)N3CCC(C)CC3)cc2)CC1 | 4 | 1 | -13 | -6 | 10 | 3 | /
N#CCCN(C(=O)CCl)c1cccc(Cl)c1 | 0 | -44 | 21 | 15 | 100* | -9 | 92* | FLuc counter=54*
CCCCc1ccc(NC(=O)CSc2nc(=O)n(CCN(CC)CC)c3c2CCC3)cc1 | 0 | 8 | 80* | 3 | 59* | -4 | 36 | FLuc counter=62*
CC1(C)CC2(CCO1)OC(=O)CC2C(=O)Nc1ccccc1Cl (stereo not drawn) | 3 | -3 | -13 | -4 | 3 | -3 | /
C#CCN(C(=O)c1cc(COc2ccc(C)c(C)c2)on1)C1CCCCC1 | 3 | / | 2 | -12 | -10 | 0 | /
CN(C)S(=O)(=O)n1cc(/C=C(\NC(=O)c2ccccc2Cl)C(=O)N2CCOCC2)c2ccccc21 | 1 | 0 | -1 | 34 | 62* | -1 | -5
CCCCNc1c(-c2ccc(OC)c(SC3CCCCC3)c2)nc2cc(C)ccn12 | 6 | 18 | 92* | 1 | 64* | 12 | 21
O=C(O)c1ccc(S(=O)(=O)N(Cc2ccccc2)Cc2ccccc2)cc1 | -3 | -8 | -9 | 28 | 26 | -2 | /
C=CCC[C@@H](Cc1ccc(F)cc1)C(=O)OC[C@H](Cc1c[nH]c2ccccc12)NC(=O)[C@@H](CC=C)CC(=O)N[C@@H](CO)Cc1ccccc1 | / | 1 | 7 | / | 35 | / | /
O=C(Cc1coc2ccc3ccccc3c12)Nc1nnc(C2CC2)s1 | 2 | -3 | -2 | 3 | 74* | 2 | 83* | FLuc counter=38*
CCCn1c(N2CCN(CC(=O)c3c(C)n(C)c4ccc(OC)cc34)CC2)nc2c1c(=O)[nH]c(=O)n2C | / | / | / | -2 | 55* | / | 22
CCN(CC)C(=O)[C@H]1C[C@H](CC(=O)NC/C=C(\C)CCC=C(C)C)C(=O)N2CCc3c([nH]c4cc(CCC(=O)N(C)C)ccc34)[C@]12C | / | / | / | / | 68* | / | 10
CCCCCC(=O)Nc1ccc2oc(-c3cncc(Br)c3)nc2c1 | -1 | -3 | -7 | 4 | 58* | -4 | -9
